# Laboratory results as given in PubChem BioAssay (EPA / NIEHS).
# Records with an inconclusive call do not appear. Calls of active or inactive are those of the source. Rule for the calls: active = hit-call score of the fitted dose curve at least 0.9, where 1 is the maximum; inconclusive = response in the unintended direction; inactive = score below 0.9.
# Read-out: Broad substrate specificity ATP-binding cassette transporter ABCG2 (Homo sapiens) (UniProt Q9UNQ0)
# Assay: CLD_ABCG2_24hr: CellzDirect (CLD) Gene Expression Assay for ABC Transporter (ABCG2) at 24 hours (AID 2283685)
# Procedure: CLD_24hr is a cell-based, multiplexed-readout assay that uses hepatocyte, a human liver primary cell, with measurements taken at 24 hours after chemical dosing in a 96-well plate.CLD_ABCG2_24hr is one of 16 assay component(s) measured or calculated from the CLD_24hr assay. It is designed to make measurements of mRNA induction, a form of inducible reporter, as detected with chemiluminescence signals by Quantitative Nuclease Protection Assay (qNPA) technology.Data from the assay component CLD_ABCG2_24hr was analyzed at the endpoint, CLD_ABCG2_24hr, in the positive analysis fitting direction relative to DMSO as the negative control and baseline of activity. Using a type of inducible reporter, gain-of-signal activity can be used to understand changes in the reporter gene as they relate to the gene ABCG2. Furthermore, this assay endpoint can be referred to as a primary readout. To generalize the intended target to other relatable targets, this assay endpoint is annotated to the transporter intended target family, where subfamily is ABC transporter.
# Human hepatocyte cultures were treated daily for two consecutive days with fresh dosing solutions containing appropriate concentrations of the 320 ToxCast chemicals (chemical identities were blinded to CellzDirect and other ToxCast collaborators), vehicle control (0.2% DMSO), and positive control inducers as summarized in Table 1. Due to the large number of treatment groups and chemicals examined, the ToxCast chemicals were divided into two groups (spanning two independent cultures of hepatocytes from separate donor preparations (Hu778: ToxCast plates 1 and 2; Hu776: ToxCast plates 3 and 4). Each preparation of human hepatocyte cultures was treated with respective vehicle control, medium only control, set of six positive controls/reference chemicals for the five hepatic receptor pathways, and a subset of eight of the ToxCast chemicals (indoxacarb, pyrithiobac-sodium, norflurazon, cyhalofop-butyl, methomyl, thiram, acetochlor, and propiconazole). These replicate data, coupled with internal replicates designed within the blinded ToxCast chemical library, provided additional data to evaluate interindividual differences between hepatocyte preparations and their potential impact on chemical profiles.Cell morphology and integrity were evaluated using phase-contrast microscopy as an indicator of hepatocyte cell health (Tyson & Green, 1987). Cultures for each treatment group (i.e., media, vehicle [0.2% DMSO], positive control inducers [multiple concentrations], and the ToxCast chemicals [multiple concentrations]) were observed and cell morphology was assessed relative to vehicle control cultures at each harvest time point (0, 6, 24, or 48 h). […] Images were evaluated at the conclusion of the study to assess changes in cell integrity and account for the effects of chemical exposure on uncharacteristic changes in concentration-dependent gene expression profiles. The results from these determinations of apparent cytotoxicity were annotated (yes/no) alongside the corresponding qNPA data for reference.At the conclusion of each treatment period, hepatocyte cultures (96-well) were washed with 1 volume of HBSS, lysed by addition of 25 ul ArrayPlate lysis buffer (HTG, Tucson, AZ), and 70 ul/well of Denaturation Oil, denatured by incubation at 95C for 10 min, and frozen at approximately -70C until analysis by nuclease protection assay (qNPA) (Roberts et al., 2007). For qNPA analysis, cell lysates were thawed at 50C for approximately 30 min, qNPA probes were added, and samples were incubated at 95C for 10 min to begin the detection process by denaturing the target RNA, dissociating the duplexes and secondary structure hybridization. At the conclusion of the hybridization period, S1 nuclease reagent was added to each sample to digest all nonprotected nucleotides at 50C for 60-90 min. […]
# Chain of Broad substrate specificity ATP-binding cassette transporter ABCG2 (Homo sapiens) (Q9UNQ0 whole entry, looked up): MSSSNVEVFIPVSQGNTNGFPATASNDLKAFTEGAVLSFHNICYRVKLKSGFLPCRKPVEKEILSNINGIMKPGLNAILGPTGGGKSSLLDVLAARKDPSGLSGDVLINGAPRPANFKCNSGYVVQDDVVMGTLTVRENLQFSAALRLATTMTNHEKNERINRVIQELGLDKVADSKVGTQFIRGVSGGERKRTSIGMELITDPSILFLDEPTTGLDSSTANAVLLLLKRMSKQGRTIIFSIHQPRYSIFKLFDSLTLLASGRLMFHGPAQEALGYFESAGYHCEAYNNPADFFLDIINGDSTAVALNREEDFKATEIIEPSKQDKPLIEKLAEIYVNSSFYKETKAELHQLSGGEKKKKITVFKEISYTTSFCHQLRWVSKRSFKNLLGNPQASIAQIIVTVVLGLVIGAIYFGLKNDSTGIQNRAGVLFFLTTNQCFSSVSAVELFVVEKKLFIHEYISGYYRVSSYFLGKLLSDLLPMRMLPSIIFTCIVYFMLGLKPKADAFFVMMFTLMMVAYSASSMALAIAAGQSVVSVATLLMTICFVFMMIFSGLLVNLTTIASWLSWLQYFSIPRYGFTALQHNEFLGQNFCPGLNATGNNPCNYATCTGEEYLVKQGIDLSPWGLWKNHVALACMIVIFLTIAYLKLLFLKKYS
Structure (SMILES),outcome,AC50
CCOc1nc(NC)nc(NC(=O)NS(=O)(=O)c2ccccc2C(=O)OC)n1,inactive,–
Clc1ccccc1-c1nnc(-c2ccccc2Cl)nn1,inactive,–
O=[N+]([O-])c1c(Cl)c(Cl)c(Cl)c(Cl)c1Cl,inactive,–
COC(=O)c1ccccc1S(=O)(=O)NC(=O)N(C)c1nc(C)nc(OC)n1,inactive,–
OCCOc1ccccc1,inactive,–
CC(C)N(C(=O)COc1nnc(C(F)(F)F)s1)c1ccc(F)cc1,inactive,–
CCOCN(C(=O)CCl)c1c(C)cccc1CC,inactive,–
[2H]C1([2H])[n+]2ccccc2-c2cccc[n+]2C1([2H])[2H],inactive,–
COP(=O)(OC)OC=C(Cl)Cl,inactive,–
COc1cc(OC)nc(NC(=O)NS(=O)(=O)c2cc(NC=O)ccc2C(=O)N(C)C)n1,inactive,–
CCCN(CCC)c1c([N+](=O)[O-])cc(C(F)(F)F)cc1[N+](=O)[O-],inactive,–
O=C1c2ccccc2C(=O)N1SC(Cl)(Cl)Cl,inactive,–
COP(=S)(OC)Oc1ccc([N+](=O)[O-])cc1,inactive,–
O=S1OCC2C(CO1)C1(Cl)C(Cl)=C(Cl)C2(Cl)C1(Cl)Cl (centres undefined),inactive,–
C#CCN1C(=O)COc2cc(F)c(N3C(=O)C4=C(CCCC4)C3=O)cc21,inactive,–
CC(C)OC(=O)Nc1cccc(Cl)c1,inactive,–
CCS(=O)(=O)c1cccnc1S(=O)(=O)NC(=O)Nc1nc(OC)cc(OC)n1,inactive,–
N#CN,inactive,–
COC(=O)c1ccccc1S(=O)(=O)NC(=O)Nc1nc(C)nc(OC)n1,inactive,–
CCC(C)(C)C(=O)OC1=C(c2ccc(Cl)cc2Cl)C(=O)OC12CCCCC2,inactive,–

Structure (SMILES),outcome,AC50
CCN(CC)C(=O)SCc1ccc(Cl)cc1,inactive,–
CC(C)(C)C(O)C(Oc1ccc(Cl)cc1)n1cncn1 (centres undefined),inactive,–
O=C(O)C(F)(F)C(F)(F)C(F)(F)C(F)(F)C(F)(F)C(F)(F)C(F)(F)F,inactive,–
O=S(=O)(O)C(F)(F)C(F)(F)C(F)(F)C(F)(F)C(F)(F)C(F)(F)C(F)(F)C(F)(F)F,inactive,–
CC(C)(C)C(O)/C(=C\c1ccc(Cl)cc1Cl)n1cncn1 (centres undefined),inactive,–
COc1nn(CSP(=S)(OC)OC)c(=O)s1,inactive,–
CN1CSC(=S)N(C)C1,inactive,–
N#Cc1c(Cl)c(Cl)c(Cl)c(C#N)c1Cl,inactive,–
CNC(=O)Oc1ccccc1OC(C)C,inactive,–
C[C@H]1[C@H](c2ccc(Cl)cc2)SC(=O)N1C(=O)NC1CCCCC1,inactive,–
ClC1C(Cl)C(Cl)C(Cl)C(Cl)C1Cl (centres undefined),inactive,–
Cc1cc(C)nc(NC(=O)NS(=O)(=O)c2ccccc2C(=O)OC2COC2)n1,inactive,–
O=C(O)CCCOc1ccc(Cl)cc1Cl,inactive,–
O=C(O)COc1ccc(Cl)cc1Cl,inactive,–
O=[N+]([O-])/N=C1\NCCN1Cc1ccc(Cl)nc1,inactive,–
CCCN(CCOc1c(Cl)cc(Cl)cc1Cl)C(=O)n1ccnc1,inactive,–
CCOC1Oc2ccc(OS(C)(=O)=O)cc2C1(C)C (centres undefined),inactive,–
O=C(NC(=O)c1c(F)cccc1F)Nc1ccc(OC(F)(F)C(F)OC(F)(F)F)c(Cl)c1 (centres undefined),inactive,–
CC[C@H](C)[C@H]1O[C@]2(C=C[C@@H]1C)C[C@@H]1C[C@@H](C/C=C(\C)[C@@H](O[C@H]3C[C@H](OC)[C@@H](O[C@H]4C[C@H](OC)[C@@H](O)[C@H](C)O4)[C@H](C)O3)[C@@H](C)/C=C/C=C3\CO[C@@H]4[C@H](O)C(C)=C[C@@H](C(=O)O1)[C@]34O)O2 (tested in a mixture with another compound),–,4.64 µM (active)
